Drawing on PubChem BioAssay, this text covers growth inhibition, inhibition and outcome for 18 compounds.

For orientation: inhibition means the change of the read-out against control, counted positive when it falls.

The nature of assay [1]: antimalarial activity against Dd2 strain (AID 2302;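 active = growth inhibition above 50% at the single 2 µM test dose, taken to imply half-maximal potency below 2 µM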;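 also: 0% = DMSO untreated growth and 100% = chloroquine plus artemisinin killed control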). Particulars: P. falciparum Dd2 in RBCs, LDH growth readout, 72 h; at 2 µM; active compounds read high.
Assay [2] can be described thus: HepG2 cytotoxicity, primary screen, cytotoxicity control for P. falciparum antimalarial project, cell-based, ATP luminescence (AID 2303;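 active = inhibition above 50%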;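 also: 0% = DMSO wells and 100% = digitonin-killed cells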). The settings on record: HepG2 viability, 24-48 h, at 10 µM, active compounds read high.
The target of assay [3] is L-lactate dehydrogenase (Plasmodium falciparum (isolate CDC / Honduras)) (UniProt Q27743). In words: PfLDH activity inhibition – cell lysate, 3D7 strain, counter-screen for P. falciparum growth inhibition project (AID 2304).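 Also: 0% = vehicle and 100% = reference inhibitor.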 Particulars: P. falciparum 3D7 crude extract, LDH APAD/NBT absorbance; at 2 µM; active compounds read high.
Chain of L-lactate dehydrogenase (Plasmodium falciparum (isolate CDC / Honduras)) (Q27743 whole entry, looked up): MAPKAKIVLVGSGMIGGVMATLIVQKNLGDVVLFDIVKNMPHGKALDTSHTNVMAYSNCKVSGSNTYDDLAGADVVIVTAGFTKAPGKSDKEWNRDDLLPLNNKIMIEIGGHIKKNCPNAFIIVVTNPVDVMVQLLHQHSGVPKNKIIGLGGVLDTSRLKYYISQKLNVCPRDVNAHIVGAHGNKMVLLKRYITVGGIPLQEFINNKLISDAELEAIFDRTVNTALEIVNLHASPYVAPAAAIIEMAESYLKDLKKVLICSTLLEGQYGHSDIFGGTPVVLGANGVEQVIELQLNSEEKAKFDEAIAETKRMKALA
Assay [4] is described as follows: inhibition of 3D7 malaria parasite growth – strain 3D7 (AID 2306).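 Also: 0% = DMSO wells and 100% = chloroquine plus artemisinin control wells.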 The settings on record: P. falciparum 3D7 erythrocytic growth, LDH absorbance, 72 h; at 2 µM; active compounds read high.
Assay [5] has as its target Calcium-dependent protein kinase 1 (Plasmodium falciparum (isolate 3D7)) (UniProt P62344). Briefly: PfCDPK1 kinase inhibitors, biochemical, TCAMS library (AID 1159585; cut-off not given, nearly all actives have IC50 up to about 0.98 µM;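 also: inhibitors leave more ATP so luminescence rises with inhibition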). The settings on record: recombinant PfCDPK1, Kinase-Glo ATP depletion luminescence. Background: Kinase-Glo measures the ATP left after a reaction by luminescence.
The target in assay [6] is Plasmodium falciparum protein kinase 6 (PK6, PF3D7_1337100) (UniProt Q8IDW1). In words: PfPK6 kinase inhibitors, biochemical, TCAMS library (AID 1159586). The settings on record: recombinant PfPK6, Kinase-Glo ATP depletion luminescence.
Chain of Plasmodium falciparum protein kinase 6 (PK6, PF3D7_1337100) (Q8IDW1 1-305): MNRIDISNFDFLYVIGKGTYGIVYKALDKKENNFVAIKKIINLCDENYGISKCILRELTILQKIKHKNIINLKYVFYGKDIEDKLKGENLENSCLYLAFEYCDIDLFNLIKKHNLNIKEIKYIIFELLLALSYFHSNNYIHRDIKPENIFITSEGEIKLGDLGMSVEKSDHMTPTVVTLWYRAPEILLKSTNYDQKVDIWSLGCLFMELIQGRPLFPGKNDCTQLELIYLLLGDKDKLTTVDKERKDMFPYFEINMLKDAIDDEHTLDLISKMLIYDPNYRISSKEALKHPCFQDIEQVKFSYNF
Assay [7] has as its target Protein kinase 7 (PK7), Plasmodium falciparum 3D7 (PF3D7_0213400) (UniProt Q7YTF7). In words: inhibition of Plasmodium PK7 catalytic activity – biochemical, TCAMS antimalarial set, Kinase-Glo luminescence (AID 1159587). Particulars: recombinant PfPK7, Kinase-Glo ATP depletion luminescence.
Assay [8] addresses Calcium-dependent protein kinase 4 (Plasmodium falciparum (isolate 3D7)) (UniProt Q8IBS5). Briefly: PfCDPK4 kinase inhibitors, biochemical, TCAMS library (AID 1159588; cut-off not given, nearly all actives have IC50 up to about 0.91 µM). Particulars: recombinant PfCDPK4, Kinase-Glo ATP depletion luminescence.

Molecules are shown by their SMILES. Unmarked numbers belong to inactive results. For part of these data: Entries with a potency or affinity are not part of this list. The source made the active and inactive calls. Unless noted, no rule for the calls is given here.

Chain of Calcium-dependent protein kinase 1 (Plasmodium falciparum (isolate 3D7)) (P62344 whole entry, looked up): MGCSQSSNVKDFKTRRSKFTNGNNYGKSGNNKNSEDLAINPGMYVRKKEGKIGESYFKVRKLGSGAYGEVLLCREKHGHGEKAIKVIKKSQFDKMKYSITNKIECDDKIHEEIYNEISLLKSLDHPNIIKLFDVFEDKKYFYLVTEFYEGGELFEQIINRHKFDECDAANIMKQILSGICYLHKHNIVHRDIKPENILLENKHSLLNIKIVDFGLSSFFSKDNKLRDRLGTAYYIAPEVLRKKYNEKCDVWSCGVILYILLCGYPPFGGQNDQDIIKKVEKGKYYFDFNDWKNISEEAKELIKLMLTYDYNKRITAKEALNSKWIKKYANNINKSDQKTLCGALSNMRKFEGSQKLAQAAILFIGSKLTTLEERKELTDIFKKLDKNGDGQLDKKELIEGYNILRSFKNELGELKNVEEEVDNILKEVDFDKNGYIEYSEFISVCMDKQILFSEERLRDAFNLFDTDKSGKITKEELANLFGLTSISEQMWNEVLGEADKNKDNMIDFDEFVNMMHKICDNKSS
Chain of Calcium-dependent protein kinase 4 (Plasmodium falciparum (isolate 3D7)) (Q8IBS5 whole entry, looked up): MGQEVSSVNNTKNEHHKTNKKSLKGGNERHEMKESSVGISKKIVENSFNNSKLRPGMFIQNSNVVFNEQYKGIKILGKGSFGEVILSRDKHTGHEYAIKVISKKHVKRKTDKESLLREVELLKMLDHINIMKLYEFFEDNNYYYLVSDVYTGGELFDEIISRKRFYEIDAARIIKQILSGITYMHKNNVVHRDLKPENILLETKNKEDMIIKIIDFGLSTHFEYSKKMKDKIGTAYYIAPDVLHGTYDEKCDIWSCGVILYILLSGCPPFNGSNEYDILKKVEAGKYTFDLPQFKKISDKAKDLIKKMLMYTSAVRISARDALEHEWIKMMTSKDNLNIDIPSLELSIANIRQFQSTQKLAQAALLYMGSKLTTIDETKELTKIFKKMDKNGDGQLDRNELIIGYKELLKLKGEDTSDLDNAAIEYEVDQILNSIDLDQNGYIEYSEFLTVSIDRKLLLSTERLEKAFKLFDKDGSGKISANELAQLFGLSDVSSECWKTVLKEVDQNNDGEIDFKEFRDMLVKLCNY
Chain of Protein kinase 7 (PK7), Plasmodium falciparum 3D7 (PF3D7_0213400) (Q7YTF7 1-343): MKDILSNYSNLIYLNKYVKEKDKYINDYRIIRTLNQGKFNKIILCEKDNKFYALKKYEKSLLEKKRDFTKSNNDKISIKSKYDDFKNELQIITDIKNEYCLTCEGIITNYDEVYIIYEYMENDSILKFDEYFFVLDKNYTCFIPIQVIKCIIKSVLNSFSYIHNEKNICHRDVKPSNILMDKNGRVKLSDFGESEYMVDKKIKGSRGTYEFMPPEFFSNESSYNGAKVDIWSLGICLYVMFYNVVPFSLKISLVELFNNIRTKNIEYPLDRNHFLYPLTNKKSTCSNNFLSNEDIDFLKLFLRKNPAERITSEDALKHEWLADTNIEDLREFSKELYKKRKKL

For the compound `CCN1CCC(N(Cc2ccc(-c3ccc(Cl)cc3)cc2)C(=O)Cn2c(CCc3cccc(F)c3F)cc(=O)c3ccccc32)CC1`, the growth inhibition in assay [1] is 95% (active); in assay [4] it was 99% (active). Moreover, the results for the inhibition in assay [2] and in assay [3] were 100% (active) and -7%, respectively. For the same compound, the outcome in assay [5], in assay [6], in assay [7] and in assay [8] was inactive.
`Cc1[nH]c(C)c(-c2ccc(OCc3ccc(OC(F)(F)F)cc3)nc2)c(=O)c1Br`: the growth inhibition is 97% (active) in assay [1] and 98% (active) in assay [4]. Besides, the inhibition in assay [2] was 10%; in assay [3] it was 7%. Besides, the result in assay [5], in assay [6], in assay [7] and in assay [8] was inactive.
`CCOc1cc(C(=O)NC2CCN(Cc3ccccc3)CC2)ccc1-c1nc2cc(Cl)c(F)cc2[nH]1`: the growth inhibition in assay [1] was 51% (active); in assay [4], 101% (active). For the same compound, the inhibition is 13% in assay [2] and 4% in assay [3]. For the same compound, the outcome in assay [5], in assay [6], in assay [7] and in assay [8] was inactive.
Consider `COc1cc2nc(-c3ccccc3)nc(N3CCN(CC(=O)N4CCCC4)CC3)c2cc1OC`, for which the growth inhibition was 70% (active) in assay [1] and 84% (active) in assay [4]. Also, the inhibition is 7% in assay [2] and -1% in assay [3]. The result in assay [5], in assay [6], in assay [7] and in assay [8] was inactive.
In the case of `CC(C)c1ccc(NC(=O)c2ccc(C(=O)NC3CCN(Cc4ccccc4)CC3)cc2)cc1`, the growth inhibition in assay [1] is 7%; in assay [4] it was 88% (active). The inhibition is 30% in assay [2] and -3% in assay [3]. For the same compound, the outcome in assay [5], in assay [6], in assay [7] and in assay [8] was inactive.
On to `CCCCC(CC)C(=O)C(NC(=O)[C@H](CSC(c1ccccc1)(c1ccccc1)c1ccccc1)NC(=O)OC(C)(C)C)C(=O)OC` (some centres undefined), for which the growth inhibition in assay [1] is 31%; in assay [4], 88% (active). Also, the figures for the inhibition in assay [2] and in assay [3] were 8% and 0%, respectively. Moreover, the result in assay [5], in assay [6], in assay [7] and in assay [8] was inactive.
For `Oc1ccc(CN2CC[C@@H](N3CCN(CCc4ccccc4)CC3)[C@H](O)C2)cc1Cl`, the growth inhibition in assay [1] is 77% (active); in assay [4], 100% (active). For the same compound, the figures for the inhibition in assay [2] and in assay [3] were 0% and 2%, respectively. The outcome in assay [5], in assay [6], in assay [7] and in assay [8] was inactive.
In the case of `N#Cc1cccc(-c2ccc(C(=O)Nc3ccc4c(c3)CCN(C3CCC3)CC4)cn2)c1`, the growth inhibition was 5% in assay [1] and 96% (active) in assay [4]. Further, the inhibition was 26% in assay [2] and -2% in assay [3]. For the same compound, the result in assay [5], in assay [6], in assay [7] and in assay [8] was inactive.
For `Cc1ccc(S(=O)(=O)NC2CCN(c3ccnc4cc(Cl)ccc34)C2)cc1` (centres undefined), the growth inhibition is 90% (active) in assay [1] and 99% (active) in assay [4]. The inhibition in assay [2] is 21%; in assay [3], -3%. Moreover, the outcome in assay [5], in assay [6], in assay [7] and in assay [8] was inactive.
With `Cc1cccc2[nH]c(-c3ccc(-c4cccc(CNC5CCN(C)CC5)c4)s3)nc12`, the growth inhibition in assay [1] is 73% (active); in assay [4], 98% (active). In addition, the inhibition was 21% in assay [2] and 2% in assay [3]. For the same compound, the result in assay [5], in assay [6], in assay [7] and in assay [8] was inactive.
As to `O=C(Nc1nc2cc(S(=O)(=O)NCCc3cccc(F)c3)ccc2n1CCCn1ccnc1)c1ccc(Cl)cc1`, the growth inhibition was 8% in assay [1] and 90% (active) in assay [4]. Further, the inhibition in assay [2] was -24%; in assay [3], 0%. The outcome in assay [5], in assay [6], in assay [7] and in assay [8] was inactive.
On to `NC1CCCN(Cc2cccc(-c3ccc(-c4nc5ccc(C(F)(F)F)cc5[nH]4)cc3)c2)C1` (centres undefined), for which the results for the growth inhibition in assay [1] and in assay [4] were 96% (active) and 99% (active), respectively. The inhibition in assay [2] is 47%; in assay [3], -3%. The outcome in assay [5], in assay [6], in assay [7] and in assay [8] was inactive.
With `CCC(C)NS(=O)(=O)c1ccc2nc(Nc3ccc(C)c(Cl)c3)n(C3CCCCC3)c2c1` (centres undefined), the growth inhibition is 98% (active) in assay [1] and 99% (active) in assay [4]. In addition, the inhibition in assay [2] was -8%; in assay [3], 5%. The outcome in assay [5], in assay [6], in assay [7] and in assay [8] was inactive.
For the compound `O=C(c1ccc(O)c(-c2cc(Cl)cc(Cl)c2)c1)N1CCCC1`, the growth inhibition in assay [1] is 57% (active); in assay [4] it was 90% (active). Besides, the values for the inhibition in assay [2] and in assay [3] were 3% and -6%, respectively. For the same compound, the result in assay [5], in assay [6], in assay [7] and in assay [8] was inactive.
As to `O=C(NCC1CCN(Cc2ccsc2)C1)c1cc(-c2cccc(C(F)(F)F)c2)cs1` (centres undefined), the growth inhibition is 15% in assay [1] and 98% (active) in assay [4]. Moreover, the inhibition in assay [2] was 37%; in assay [3], -2%. For the same compound, the result in assay [5], in assay [6], in assay [7] and in assay [8] was inactive.
As to `N#Cc1ccc2c(c1)CN(CCCCNC(=O)c1ccc(-c3ccccc3)cc1)CC2`, the growth inhibition was 10% in assay [1] and 96% (active) in assay [4]. Moreover, the inhibition in assay [2] is -9%; in assay [3] it was -1%. The result in assay [5], in assay [6], in assay [7] and in assay [8] was inactive.
For `CCCCC(=O)N(CCOC)Cc1ccc(-c2ccc(CNCCC)cn2)cc1`, the results for the growth inhibition in assay [1] and in assay [4] were 68% (active) and 99% (active), respectively. The values for the inhibition in assay [2] and in assay [3] were 30% and -3%, respectively. Moreover, the outcome in assay [5], in assay [6], in assay [7] and in assay [8] was inactive.
Regarding `c1ccc(CN2CCC(NCc3ccccc3-c3ccc(CNCc4ccc5c(c4)OCO5)cc3)CC2)cc1`, the growth inhibition in assay [1] is 49%; in assay [4], 102% (active). The inhibition in assay [2] was 26%; in assay [3], 3%. Moreover, the result in assay [5], in assay [6], in assay [7] and in assay [8] was inactive.
